# Bioassay records deposited in PubChem BioAssay by National Center for Advancing Translational Sciences (NCATS).
# CHX counter = affects cycloheximide protein synthesis inhibition readout, counter-screen. max response, %. 300,000 tested, 12% active. AID 2314. cell reporter, cycloheximide protein synthesis inhibition counterscreen; in the data active = max response mostly above about 13%, no sharp cut-off; inactive = mostly below about 14%; also: read at 38.3 µM for the half of the compounds with a filed dose; 0% is about no effect
# LmPK inhibitor = inhibitors of Leishmania mexicana pyruvate kinase | Q27686 | purified LmPK, Kinase-Glo ATP luminescence, 1 h | 290,000 tested, 0.37% active | Potency, µM (top dose mostly 57.5 µM), for inactives: at the highest dose activity change, negative = inhibition, most hits filed as inhibitors; also: potency is read from the fitted curve at half-maximal effect; % is scaled to controls: 0 for no effect and ±100 for the full control effect
# Target sequence (Q27686 whole entry, looked up): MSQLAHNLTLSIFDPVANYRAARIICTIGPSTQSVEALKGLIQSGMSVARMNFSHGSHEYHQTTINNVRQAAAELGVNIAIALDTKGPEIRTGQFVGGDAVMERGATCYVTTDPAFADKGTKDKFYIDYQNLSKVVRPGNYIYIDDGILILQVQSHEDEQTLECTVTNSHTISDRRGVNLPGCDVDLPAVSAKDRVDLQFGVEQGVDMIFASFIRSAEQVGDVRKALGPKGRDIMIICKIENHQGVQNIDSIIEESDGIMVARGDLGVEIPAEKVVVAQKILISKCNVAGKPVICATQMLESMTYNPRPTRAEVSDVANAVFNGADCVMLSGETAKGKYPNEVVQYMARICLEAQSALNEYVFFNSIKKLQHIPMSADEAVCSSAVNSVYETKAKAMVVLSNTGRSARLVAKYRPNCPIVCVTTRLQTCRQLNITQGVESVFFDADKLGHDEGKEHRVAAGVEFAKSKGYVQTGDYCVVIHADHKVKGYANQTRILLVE
#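 ATP generated from ADP (0.1 mM) and PEP (0.5 mM) by 0.1 nM LmPK over 1 h at room temperature (pH 7.2 imidazole buffer) was detected by coupled luciferase luminescence. Values were normalized to uninhibited and no-enzyme wells.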
# TbPYK inhibitor = inhibitors of Trypanosoma brucei pyruvate kinase. 410,000 tested, 0.12% active. AID 624173. TbPYK enzyme, Kinase-Glo Plus ATP luminescence, 45 min. Q57TT1. Potency, µM (highest dose often 76.8 µM), for the others: at the highest dose activity, negative = inhibition, usual class: inhibitors; also: potency is read from the fitted curve at half-maximal effect; % is scaled to controls: 0 for no effect and ±100 for the full control effect; nearly all actives have a fitted effect of over 50% in size
#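 T. brucei PYK with substrate was exposed to pin-transferred compounds across a concentration series, then started with 130 uM ADP (final). After 45 min at room temperature, Kinase-Glo Plus luminescence was read, normalized and curve-fitted.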
# Shiga inhibitor = blocks Shiga toxin action in Vero cells | inhibition, % at 38.7 µM | 290,000 tested, 9.2% active | AID 2315 | Vero cells, Shiga toxin protein synthesis inhibition reporter; in the data active = inhibition mostly above about 28%, no sharp cut-off; inactive = mostly below about 43%; also: 0% is about no effect
# Sm TGR inh = inhibitors of Schistosoma mansoni thioredoxin glutathione reductase; Potency, µM (titrated, usually from 114 µM), for the others: at the highest dose activity change, negative = inhibition, hits mostly inhibitors; 360,000 tested, 3% active; Q962Y6; purified TGR, DTNB reduction, TNB absorbance 405 nm; also: potency is read from the fitted curve at half-maximal effect; % is scaled to controls: 0 for no effect and ±100 for the full control effect; nearly all actives have a fitted effect of over 60% in size
#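 TGR 20 nM + NADPH 100 uM (dispensed conc.), cpd preinc 15 min RT; start with NADPH (500 uM addition) then DTNB (15 mM addition). Kinetic TNB absorbance, 405 nm filter. Four-parameter Hill fit across titration.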
# FBPA Giardia inh = blocks Giardia fructose-bisphosphate aldolase activity; purified Giardia FBPA; Potency, µM (highest dose often 59.6 µM), for inactives: top-dose activity, negative = inhibition, actives largely listed as inhibitors; 290,000 tested, 0.71% active; AID 2451; also: potency is read from the fitted curve at half-maximal effect; % is scaled to controls: 0 for no effect and ±100 for the full control effect; nearly all actives have a fitted effect of over 55% in size
#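 Giardia FBPA (40 nM reagent) was preincubated 10 min at RT with compound (up to 57.5 uM final), then substrate plus GAPDH/TPI/NAD/arsenate coupling system with diaphorase/resazurin was added; resorufin fluorescence (525/598 nm) was read after 20 min.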
# Numbers without * were called inactive; u = inconclusive; x = not tested or not shown; [ ] = another dose, or the depositor's remark. This excerpt belongs to a sample that is enriched for hits. Unless noted, calls follow the shape of the dose curve; as a rule, active = well fitted curve in the direction sought with a large enough effect; inconclusive = small, poorly fitted or top-dose-only effect, or another doubt; inactive = no such curve, though single readings can be large; an effect the other way counts as inactive or inconclusive.
SMILES,CHX counter,LmPK inhibitor,TbPYK inhibitor,Shiga inhibitor,Sm TGR inh,FBPA Giardia inh
CCOc1ccc(C2=C/C(=C/c3cccnc3)C(=O)O2)cc1,8.1,-1.5%,-3.2%,-0.9,u,18.9%
COc1ccccc1C(=O)NC(=S)Nc1cccnc1Cl,17.5*,-12.8%,4.3%,23.8,-1.4%,-6.6%
CCCCSCCCNC(=O)CN1C(=O)COc2ccc(S(=O)(=O)N3CCC(C)CC3)cc21,x,x,-2.6%,x,-9.4%,x
Clc1ccc(SCCCCN2CCNCC2)cc1,39.4*,-1.5%,15.3%,65.0,5.9%,15.6%
Cc1nc(SCc2ccc(F)cc2)n[nH]1,8.6,5.6%,-3.8%,40.8,12.3%,-1.4%
Cc1ccccc1Nc1cc2ccccc2c(=O)[nH]1,1.3,5.1%,-30.0%,1.6,3.16µM*,u
CCOC(=O)c1ccc(CN2CCCC(C)(C(=O)NCCOC)C2)cc1 (configuration not stated),x,x,3.5%,x,x,x
CCOC(=O)c1ccc(NC(=O)CSCC(=O)OCC(=O)c2ccccc2)cc1,-0.7,3.4%,4.8%,-9.6,-12.5%,-2.9%
Cc1nn(-c2ccccc2)c(Cl)c1/C=N/O,-3.5,-3.7%,7.4%,-1.2,4.5%,2.9%
COc1cc(C)ccc1OCc1cc(C(=O)N2C[C@H]3CC[C@H]2C3)no1,20.5*,1.5%,0.0%,22.5,u,x
Oc1ccc(NCc2cccs2)cc1,24.4*,-2.4%,u,-2.1,50.1µM*,-9.3%
O=C(COC(=O)COc1ccc(Br)cc1)NCC1CCCO1 (configuration not stated),x,x,2.0%,x,x,x
COc1cc(/C=C2/SC(=S)N(CC3CCCO3)C2=O)ccc1O (configuration not stated),20.7*,-10.1%,2.1%,41.2*,-19.8%,-15.7%
Cn1c(=O)c2c(nc(SCC(=O)Nc3ccc(OC(F)(F)F)cc3)n2Cc2cccc(C(F)(F)F)c2)n(C)c1=O,x,x,6.6%,x,-6.3%,x
CCC(=O)N1CCCc2cc(S(=O)(=O)N3CCC(C(=O)Nc4ccc(F)c(F)c4)CC3)ccc21,x,x,-3.7%,x,4.4%,x
O=C(C[C@@H]1C[C@@H]2c3cc(NS(=O)(=O)c4ccc(F)cc4)ccc3O[C@@H]2[C@H](CO)O1)N1CCc2ccccc2C1,x,x,-6.8%,x,x,x
COc1ccc(C(=O)NNC(=O)c2ccncc2)cc1,6.0,-1.0%,6.8%,7.2,-0.9%,13.7%
CCOc1ncccc1C(=O)OCC(=O)c1ccccc1,2.2,u,-3.8%,-4.1,3.5%,2.9%
Cc1ccc2cc(CCNC(=O)c3cccs3)c(=O)[nH]c2c1,25.0*,-3.6%,-1.4%,38.1,-14.8%,1.0%
c1nc(NC2CC2)c2cc(-c3ccoc3)ccc2n1,x,x,x,x,x,-24.6%
CCOC(=O)C1(Cc2ccccc2Cl)CCN(S(C)(=O)=O)CC1,-0.5,0.4%,0.0%,-8.6,-19.6%,-16.9%
CCCC(=O)N(CCN1CCOCC1)c1nc2cc(C)c(C)cc2s1,50.8*,-10.2%,4.1%,91.3*,-7.7%,x
CCCN(CC(=O)Nc1ccccc1C)C(=O)c1ccc(COc2ccccc2)cc1,30.1*,-6.8%,-11.9%,85.1*,18.0%,-17.8%
O=C(/C=C/c1ccc2c(c1)OCO2)Nc1ccc(Cl)cn1,34.2*,1.1%,-5.9%,77.8*,1.5%,-3.9%
Cn1c2ccccc2c(=O)c2cc(C#CC3=CCCCC3)ccc21,x,x,-16.8%,x,2.24µM*,x
SMILES,CHX counter,LmPK inhibitor,TbPYK inhibitor,Shiga inhibitor,Sm TGR inh,FBPA Giardia inh
CC(=O)c1ccc(N2CCN(C(=O)CCC(=O)c3cccs3)CC2)cc1,-1.4,-11.1%,-16.0%,29.8,3.2%,0.6%
CCn1c(SCC(=O)Nc2nccs2)nnc1-c1cccnc1,31.2*,-8.0%,3.6%,18.7,-3.1%,x
C=CCn1c(-c2cc(Cl)ccc2OC)n[nH]c1=S,-2.0,12.6µM*,u,-8.2,4.7%,0.2%
Cc1ccc(C(=O)N2CCN(Cc3cc(=O)n4nc(-c5ccccc5)sc4n3)CC2)cc1,x,x,-7.2%,x,-4.0%,x
O=C(Nc1ccccc1)c1ccc(OC(=O)c2cc3ccccc3o2)cc1,-2.0,-0.2%,-0.2%,-2.4,-9.4%,7.9%
CCCNC(=O)C1(C)CCN(Cc2cccc(OC(=O)c3ccccc3)c2)C1 (configuration not stated),x,x,-2.5%,x,x,x
Cn1cnnc1SCC(=O)Nc1nc(-c2ccccc2)cs1,13.0*,-3.0%,0.1%,4.7,-4.1%,-3.7%
C=CCN(C(=O)CNC(=O)c1ccco1)C(C(=O)NC1CCCC1)c1ccc(OC)cc1 (configuration not stated),-1.4,-0.2%,-1.9%,-6.4,-18.7%,7.4%
CCn1cnc2c(NCCc3cccnc3)nc(C#N)nc21,x,x,2.0%,x,50.1µM*,x
O=C(O)Cn1nc(-c2ccccc2)cc1-c1ccccc1,11.9,-4.6%,-3.9%,8.8,0.4%,7.8%
CC(=O)NCCOc1ccc2oc3ccccc3c2c1,31.3*,-0.4%,-1.1%,71.3*,5.5%,-9.5%
Cc1c(C(=O)Nc2ccccc2Cl)sc2ncnc(N(C)C3CCCCC3)c12,x,x,0.7%,x,1.0%,x
CCOCCCNC(=O)C(c1ccc(OC)cc1)N(Cc1cccs1)C(=O)c1ccc(NC(C)=O)cc1 (configuration not stated),x,x,4.2%,x,-5.5%,x
CN(C)/C=C1/N=C(c2ccccc2)OC1=O,11.4,4.0%,-5.7%,13.0,-10.1%,4.4%
CCNC(=S)N/N=C/c1sccc1C,6.1,0.0%,x,33.7*,-30.7%,3.1%
O=C1N[C@@H](Cc2ccccc2)C(=O)N2[C@H]1C[C@]1(Br)c3ccccc3N(S(=O)(=O)c3ccc(F)cc3)[C@H]21,x,x,-3.1%,x,x,x
O=S(=O)(c1ccc(Cl)cc1)c1cc(Cl)c(Cl)cc1Cl,-6.2,x,x,21.9,x,1.9%
CS(=O)(=O)N1CCc2cc(C(=O)OCC(=O)c3ccccc3)ccc21,23.1*,6.7%,-1.3%,48.6,-4.3%,-0.3%
CCc1c(C)nc2[nH]nc(-c3ccccc3)n2c1=O,15.3*,-9.1%,-7.4%,15.6,-9.2%,-26.0%
COCCCNC(=O)c1cc2cc3cc(OC)ccc3nc2o1,19.7*,-0.7%,-1.3%,18.9,-1.0%,-8.2%
COc1ccc(CCC(=O)NCCOc2ccc(Cl)cc2)cc1,31.7*,-7.5%,0.4%,40.2,12.9%,3.5%
Clc1ccc(-c2csc(N3CCC(c4ccccc4)C3)n2)cc1 (configuration not stated),18.8,2.5%,-1.3%,94.9*,17.7%,0.2%
O=C(c1ccco1)N1CCN(S(=O)(=O)c2cccc(C(F)(F)F)c2)CC1,4.5,4.1%,0.3%,27.4,-0.2%,0.2%
CCc1noc(C)c1C(=O)N1CCN(c2cccc(Cl)c2)CC1,x,x,-7.0%,x,x,x
O=C(NCC1CCCO1)c1cc2ccccc2oc1=O (configuration not stated),36.8*,-7.3%,-5.1%,95.8*,46.5%,0.3%
Cc1ccc([N+](=O)[O-])cc1NC(=O)Nc1cccc(F)c1,-1.4,8.7%,7.2%,4.5,5.7%,-1.8%
CNc1cncc(-c2cccc(C(=O)N(C)C)c2)n1,x,x,0.6%,x,x,x
